Measurements: ChEMBL document CHEMBL1961873, “Compounds: GSK PKIS; Assays: Nanosyn kinase panel” (2012)

Experiments:
[1] = target: Leukocyte tyrosine kinase receptor (Homo sapiens) (UniProt P29376); conditions: at 1 µM;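 note: each value is the mean inhibition of LTK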
[2] = target: Tyrosine-protein kinase Lyn (Homo sapiens) (UniProt P07948); conditions: at 0.1 µM
[3] = target: Tyrosine-protein kinase Lyn (Homo sapiens) (UniProt P07948); conditions: at 1 µM
[4] = target: Tyrosine-protein kinase Lyn (Homo sapiens) (UniProt P07948); conditions: at 0.1 µM; remark: listed apart in the source
[5] = target: Tyrosine-protein kinase Lyn (Homo sapiens) (UniProt P07948); conditions: at 1 µM; remark: listed apart in the source
[6] = target: T1, Tyrosine-protein kinase Mer (Homo sapiens) (UniProt Q12866); conditions: at 0.1 µM
T1 sequence (whole entry): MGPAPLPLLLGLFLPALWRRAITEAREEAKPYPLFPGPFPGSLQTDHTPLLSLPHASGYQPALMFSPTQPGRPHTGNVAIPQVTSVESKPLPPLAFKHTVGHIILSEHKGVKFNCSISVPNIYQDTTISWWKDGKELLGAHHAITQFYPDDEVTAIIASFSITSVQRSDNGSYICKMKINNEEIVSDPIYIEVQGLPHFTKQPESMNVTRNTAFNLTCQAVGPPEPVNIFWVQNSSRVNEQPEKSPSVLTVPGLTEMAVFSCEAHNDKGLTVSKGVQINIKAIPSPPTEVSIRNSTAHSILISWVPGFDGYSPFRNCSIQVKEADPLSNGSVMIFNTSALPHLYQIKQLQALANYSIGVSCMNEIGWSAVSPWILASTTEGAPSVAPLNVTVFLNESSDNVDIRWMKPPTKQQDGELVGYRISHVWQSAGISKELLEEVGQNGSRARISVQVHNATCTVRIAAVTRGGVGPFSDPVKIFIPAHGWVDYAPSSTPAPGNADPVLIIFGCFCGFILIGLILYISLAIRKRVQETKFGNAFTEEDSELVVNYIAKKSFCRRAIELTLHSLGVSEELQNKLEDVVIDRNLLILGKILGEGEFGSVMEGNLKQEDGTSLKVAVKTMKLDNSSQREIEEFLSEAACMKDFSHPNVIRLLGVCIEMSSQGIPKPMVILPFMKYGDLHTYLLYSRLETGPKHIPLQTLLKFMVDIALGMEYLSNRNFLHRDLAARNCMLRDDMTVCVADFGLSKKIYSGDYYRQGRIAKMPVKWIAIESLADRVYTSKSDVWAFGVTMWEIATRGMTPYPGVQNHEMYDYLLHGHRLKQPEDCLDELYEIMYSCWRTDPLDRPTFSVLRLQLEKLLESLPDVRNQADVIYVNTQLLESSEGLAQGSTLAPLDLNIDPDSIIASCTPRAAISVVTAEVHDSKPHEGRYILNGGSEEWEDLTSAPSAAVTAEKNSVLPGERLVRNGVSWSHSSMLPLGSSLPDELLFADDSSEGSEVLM

[7] = target: T1, Tyrosine-protein kinase Mer (Homo sapiens); conditions: at 1 µM
[8] = target: Hepatocyte growth factor receptor (Homo sapiens) (UniProt P08581); conditions: at 0.1 µM
Chain of Hepatocyte growth factor receptor (Homo sapiens) (P08581 whole entry): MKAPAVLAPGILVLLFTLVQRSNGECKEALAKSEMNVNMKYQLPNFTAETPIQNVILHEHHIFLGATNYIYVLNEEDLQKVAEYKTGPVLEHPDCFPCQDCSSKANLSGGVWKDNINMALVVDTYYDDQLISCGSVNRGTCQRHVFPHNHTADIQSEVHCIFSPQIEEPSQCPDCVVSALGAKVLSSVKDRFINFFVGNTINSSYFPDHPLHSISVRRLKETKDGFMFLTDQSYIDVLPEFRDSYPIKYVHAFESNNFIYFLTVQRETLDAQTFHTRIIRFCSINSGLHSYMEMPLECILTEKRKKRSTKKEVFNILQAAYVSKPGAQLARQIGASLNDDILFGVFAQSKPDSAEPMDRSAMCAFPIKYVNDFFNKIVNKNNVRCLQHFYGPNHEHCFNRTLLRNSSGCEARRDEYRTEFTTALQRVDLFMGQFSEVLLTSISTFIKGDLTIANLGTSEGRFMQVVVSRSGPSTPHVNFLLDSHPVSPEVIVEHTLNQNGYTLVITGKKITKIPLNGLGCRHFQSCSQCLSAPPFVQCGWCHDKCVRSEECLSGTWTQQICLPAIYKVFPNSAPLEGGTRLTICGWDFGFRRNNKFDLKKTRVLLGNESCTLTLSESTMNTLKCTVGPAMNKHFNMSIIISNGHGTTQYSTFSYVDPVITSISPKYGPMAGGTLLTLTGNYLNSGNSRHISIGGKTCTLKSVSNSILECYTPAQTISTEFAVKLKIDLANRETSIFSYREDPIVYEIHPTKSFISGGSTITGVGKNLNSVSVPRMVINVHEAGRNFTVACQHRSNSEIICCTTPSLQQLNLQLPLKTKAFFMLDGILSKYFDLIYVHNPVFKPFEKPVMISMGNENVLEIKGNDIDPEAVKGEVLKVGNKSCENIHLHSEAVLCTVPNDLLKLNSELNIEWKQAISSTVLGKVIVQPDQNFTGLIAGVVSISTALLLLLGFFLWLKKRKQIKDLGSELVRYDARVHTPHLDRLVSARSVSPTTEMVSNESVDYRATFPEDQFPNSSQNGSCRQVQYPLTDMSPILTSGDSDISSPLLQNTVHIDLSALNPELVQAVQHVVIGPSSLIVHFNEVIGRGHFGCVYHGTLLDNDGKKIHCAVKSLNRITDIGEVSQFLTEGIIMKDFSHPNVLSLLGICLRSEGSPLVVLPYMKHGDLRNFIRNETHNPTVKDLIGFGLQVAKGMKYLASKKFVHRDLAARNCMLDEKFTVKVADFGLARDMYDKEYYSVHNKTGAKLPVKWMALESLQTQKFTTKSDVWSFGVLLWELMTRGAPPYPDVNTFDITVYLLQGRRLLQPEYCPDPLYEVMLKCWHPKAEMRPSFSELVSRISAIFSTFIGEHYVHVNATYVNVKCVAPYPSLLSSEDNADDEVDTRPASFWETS

[9] = target: Hepatocyte growth factor receptor (Homo sapiens) (UniProt P08581); conditions: at 1 µM
[10] = target: T2, Muscle, skeletal receptor tyrosine-protein kinase (Homo sapiens) (UniProt O15146); conditions: at 0.1 µM;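 note: values are mean inhibition of MuSK from the GSK PKIS kinase screening panel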
T2 sequence (whole entry): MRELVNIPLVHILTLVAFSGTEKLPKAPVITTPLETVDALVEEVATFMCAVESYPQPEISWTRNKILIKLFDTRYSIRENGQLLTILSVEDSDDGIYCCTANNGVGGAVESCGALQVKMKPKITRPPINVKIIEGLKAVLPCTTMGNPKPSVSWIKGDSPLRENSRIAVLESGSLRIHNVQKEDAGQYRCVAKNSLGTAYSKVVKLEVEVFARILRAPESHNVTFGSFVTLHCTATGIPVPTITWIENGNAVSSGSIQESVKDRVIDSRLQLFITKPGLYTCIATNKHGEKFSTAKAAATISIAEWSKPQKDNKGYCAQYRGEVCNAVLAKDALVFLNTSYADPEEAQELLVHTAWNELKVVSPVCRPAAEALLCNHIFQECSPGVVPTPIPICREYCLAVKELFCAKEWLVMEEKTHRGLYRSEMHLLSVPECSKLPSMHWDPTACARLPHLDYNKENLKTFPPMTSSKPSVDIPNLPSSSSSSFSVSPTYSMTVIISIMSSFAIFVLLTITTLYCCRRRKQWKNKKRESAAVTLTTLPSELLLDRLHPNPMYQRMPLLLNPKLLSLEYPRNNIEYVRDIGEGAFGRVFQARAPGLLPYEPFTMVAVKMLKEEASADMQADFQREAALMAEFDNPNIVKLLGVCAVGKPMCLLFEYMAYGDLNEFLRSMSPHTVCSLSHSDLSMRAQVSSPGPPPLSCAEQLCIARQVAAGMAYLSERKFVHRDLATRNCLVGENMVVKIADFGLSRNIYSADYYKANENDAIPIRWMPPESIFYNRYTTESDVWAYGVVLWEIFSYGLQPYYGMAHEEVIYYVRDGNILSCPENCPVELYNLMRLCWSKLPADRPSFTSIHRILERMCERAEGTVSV

Chain of Leukocyte tyrosine kinase receptor (Homo sapiens) (P29376 whole entry): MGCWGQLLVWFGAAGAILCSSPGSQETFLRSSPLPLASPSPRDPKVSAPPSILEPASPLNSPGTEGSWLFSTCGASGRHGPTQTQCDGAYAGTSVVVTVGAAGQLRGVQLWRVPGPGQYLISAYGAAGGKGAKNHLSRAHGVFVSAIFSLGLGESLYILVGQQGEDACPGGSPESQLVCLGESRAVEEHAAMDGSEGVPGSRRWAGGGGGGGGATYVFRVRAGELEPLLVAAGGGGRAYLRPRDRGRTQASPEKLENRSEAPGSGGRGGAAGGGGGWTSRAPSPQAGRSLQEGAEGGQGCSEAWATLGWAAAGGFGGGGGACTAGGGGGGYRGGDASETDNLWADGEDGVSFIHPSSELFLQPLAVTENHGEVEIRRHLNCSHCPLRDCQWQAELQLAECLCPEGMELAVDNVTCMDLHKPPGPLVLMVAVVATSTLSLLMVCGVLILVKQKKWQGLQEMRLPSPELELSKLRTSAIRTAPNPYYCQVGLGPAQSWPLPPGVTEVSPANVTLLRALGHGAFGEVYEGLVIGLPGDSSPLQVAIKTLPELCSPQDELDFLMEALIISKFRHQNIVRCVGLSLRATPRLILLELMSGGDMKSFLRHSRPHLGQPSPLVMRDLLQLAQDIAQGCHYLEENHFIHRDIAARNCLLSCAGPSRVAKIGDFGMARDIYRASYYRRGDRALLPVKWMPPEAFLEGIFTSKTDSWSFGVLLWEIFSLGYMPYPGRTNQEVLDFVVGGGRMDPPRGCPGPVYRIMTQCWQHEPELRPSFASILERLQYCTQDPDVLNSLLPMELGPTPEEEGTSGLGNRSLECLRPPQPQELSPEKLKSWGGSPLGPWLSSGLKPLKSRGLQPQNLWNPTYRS
Chain of Tyrosine-protein kinase Lyn (Homo sapiens) (P07948 2-512 limits assumed): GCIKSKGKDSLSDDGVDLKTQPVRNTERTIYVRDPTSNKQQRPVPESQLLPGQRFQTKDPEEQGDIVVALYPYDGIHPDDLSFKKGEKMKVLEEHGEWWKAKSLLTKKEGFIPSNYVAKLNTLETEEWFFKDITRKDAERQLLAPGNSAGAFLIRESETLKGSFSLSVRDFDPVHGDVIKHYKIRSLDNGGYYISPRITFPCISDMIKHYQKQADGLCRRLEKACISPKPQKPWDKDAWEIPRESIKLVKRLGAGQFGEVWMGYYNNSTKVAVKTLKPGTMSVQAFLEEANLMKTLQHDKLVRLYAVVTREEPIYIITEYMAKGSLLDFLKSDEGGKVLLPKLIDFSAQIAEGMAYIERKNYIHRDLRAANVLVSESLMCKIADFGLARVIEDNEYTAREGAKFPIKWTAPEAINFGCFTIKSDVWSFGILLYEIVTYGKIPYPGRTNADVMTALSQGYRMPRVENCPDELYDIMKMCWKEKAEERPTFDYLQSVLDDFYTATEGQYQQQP

SMILES | inhibition [1] [%] | inhibition [2] [%] | inhibition [3] [%] | inhibition [4] [%] | inhibition [5] [%] | inhibition [6] [%] | inhibition [7] [%] | inhibition [8] [%] | inhibition [9] [%] | inhibition [10] [%]
CC(C)COC(=O)c1ccc2c(c1)/C(=C/Nc1ccc(S(N)(=O)=O)cc1)C(=O)N2 | 4.2 | 2.35 | 24.3 | 0.51 | 20.4 | 2.14 | 4.37 | -4.39 | 13.3 | 7.69
COc1cc2ncn(-c3cc(OCc4ccccc4C(F)(F)F)c(C(=O)N(C)C)s3)c2cc1OC | 1.07 | 0.76 | 10.9 | 0.93 | 8.58 | 1.59 | 2.36 | 1.4 | -4.49 | -0.19
Clc1ccc(-c2nn3ncccc3c2-c2ccnc(Nc3ccccc3)n2)cc1 | 3.81 | 7.57 | 40.7 | 4.2 | 35.4 | 0.11 | 6.33 | 4.95 | 4.06 | 1.49
CCCN(CCS(C)(=O)=O)Cc1ccc(-c2ccc3ncnc(Nc4ccc(OCc5cccc(F)c5)c(Cl)c4)c3c2)o1 | 5.18 | 4.64 | 7.93 | 2.71 | 6.38 | 4.13 | 7.18 | 2.91 | 5.26 | 3.54
CCn1c(-c2nonc2N)nc2ccccc21 | 1.66 | 3.33 | 2.16 | 2.02 | 0.98 | -0.11 | 1.81 | 5.36 | 2.36 | 3.36
Cc1cccc2c1NC(=O)/C2=N\Nc1ccc(S(N)(=O)=O)cc1 | 2 | 3.38 | 5.9 | 1.15 | 2.52 | 1.25 | 2.98 | 4.07 | -0.51 | 2.77
CN(C)CCOc1ccc(-c2nc(-c3ccncc3)c(-c3ccc4c(c3)CC/C4=N\O)[nH]2)cc1 | 8.56 | 6.26 | 8.56 | 2.81 | 6.8 | 0.89 | 4.76 | 3.76 | 13.3 | 2.95
CC1=C(C(=O)Nc2cc(Cl)c3[nH]ncc3c2)C(c2ccc(C(F)(F)F)cc2)CC(=O)N1 (stereo not given) | 3.88 | 5.29 | 10.9 | 3.46 | 9.12 | 1.72 | 0.92 | 0.14 | 4.94 | 50.2
COc1ccc2c(-c3ccnc(Nc4cccc(OC(F)(F)F)c4)n3)cnn2n1 | 4.46 | 7.95 | 9.21 | 3.18 | 7.1 | 1.44 | 2.89 | 4.94 | 15.7 | 5.85
c1cc(-c2cnn3nc(N4CCOCC4)ccc23)nc(NC2CC2)n1 | 6.33 | 3.58 | 2.39 | 2.01 | 3.12 | 1.15 | 6.24 | -2.37 | 2.41 | 4.2
COC(=O)Nc1nc2ccc(S(=O)(=O)c3ccc(NC(=O)Nc4cc(C(F)(F)F)ccc4F)cc3)cc2[nH]1 | 0.53 | 3.86 | 3.43 | 1.56 | 3.05 | 0.88 | 4.05 | -2.38 | 0.66 | 2.5
N#Cc1c(NC(=O)CN2CCOCC2)sc2c1CCCC2 | 4.38 | 4.72 | 7.89 | 2.92 | 5.26 | 1.87 | 4.98 | 7.91 | 13 | 2.41
c1ccc(COc2ccc(Nc3ncnc4ccc(-c5ccco5)cc34)cc2)cc1 | 1.92 | 1.51 | 2.5 | 1.39 | 1.94 | 1.57 | 12.7 | 7.46 | 2.85 | 0.09
NC(=O)c1sc(-n2cnc3ccc(C(F)(F)F)cc32)cc1OCc1ccccc1Br | 3.98 | 5.8 | 6.03 | 2.92 | 3.3 | 1.71 | 1.36 | 3.13 | -0.12 | 4.43
CCn1c(-c2nonc2N)nc2c(C#CC(C)(C)O)ncc(OC3CCNCC3)c21 | 3.06 | 4.34 | 4.35 | 2.01 | 2.89 | 3.67 | 2.19 | 5.39 | -3.51 | 3.1
CC(=O)NCc1cccc(C#Cc2cncnc2Nc2ccc(OCc3cccc(F)c3)c(Cl)c2)c1 | 0.67 | -0.07 | -0.62 | -0.59 | -1.18 | 0.61 | 2.93 | 4.9 | 1.83 | -0.6
COc1cc(Nc2nccc(Nc3ccc4c(C)n[nH]c4c3)n2)cc(OC)c1OC | 33.3 | 49.6 | 87.4 | 44.5 | 85.6 | 3.5 | 14.4 | 1.57 | 12.3 | 21.3
